Compounds without any hit were thinned out: in the full panel of roughly 83,000, 20% have a hit.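 For each line, cells grew in 96-well plates with the test compound present at a single concentration for 48 hours.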 Values without a mark were called inactive. Active and inactive are the calls of the source. Rule for the calls: active = growth percent below 10; inactive = the rest.
Legend:
Assay in all cases: NCI-60 one-dose screen, 48 h (100 = growth as untreated, 0 = no growth, -100 = all killed)
Conditions in all cases: 10 µM unless noted
[1] = tested on: NCI-H23 lung
[2] = tested on: NCI-H226 lung
[3] = tested on: NCI-H322M lung
[4] = tested on: HOP-62 NSCLC
[5] = tested on: NCI-H460 lung
[6] = tested on: HOP-92 NSCLC
[7] = tested on: NCI-H522 lung
[8] = tested on: A549/ATCC NSCLC
[9] = tested on: 786-0 renal
[10] = tested on: DU-145 prostate
[11] = tested on: K-562 leukemia
[12] = tested on: MALME-3M melanoma
[13] = tested on: MDA-MB-231 breast
[14] = tested on: RXF 393 renal
[15] = tested on: SF-268 CNS
[16] = tested on: SF-295 CNS
[17] = tested on: SF-539 CNS
[18] = tested on: UACC-257 melanoma
[19] = tested on: M14 melanoma
[20] = tested on: COLO 205 colon

SMILES	growth [1]	growth [2]	growth [3]	growth [4]	growth [5]	growth [6]	growth [7]	growth [8]	growth [9]	growth [10]	growth [11]	growth [12]	growth [13]	growth [14]	growth [15]	growth [16]	growth [17]	growth [18]	growth [19]	growth [20]
COc1ccc2[nH]c(-c3ccc(Cl)cc3)cc(=O)c2c1	94.5%	97.6%	92%	104%	100%	88.6%	86.7%	96.3%	88.3%	105%	97.4%	98.6%	95.6%	111%	98.2%	97%	99.9%	98%	95.1%	–
c1ccc2c(-c3nc(-c4c[nH]c5ncccc45)cs3)c[nH]c2c1	97.5%	97.9%	91.1%	83.2%	115%	65.7%	85.2%	100%	93.4%	112%	106%	–	79.9%	116%	111%	119%	99.3%	109%	99.8%	–
CCN1CCN(C(=O)[C@]23CCC(C)(C)C[C@@H]2C2=CC[C@@H]4[C@@]5(C)C/C(=C/c6ccncc6)C(=O)C(C)(C)[C@@H]5CC[C@@]4(C)[C@]2(C)CC3)CC1	-7.07% (active)	-42.8% (active)	27%	-66.9% (active)	-64.7% (active)	-11% (active)	-59% (active)	4.33% (active)	-73.6% (active)	-16.9% (active)	-13.1% (active)	-87.9% (active)	-59.9% (active)	-93.3% (active)	14.8%	-55.9% (active)	-96.4% (active)	-2.01% (active)	-76% (active)	–
COC(=O)[C@]12CC[C@@H](C)[C@H](C)[C@@H]1C1=CC(=O)[C@@H]3[C@@]4(C)C[C@@H](OC(C)=O)[C@H](OC(C)=O)[C@@](C)(COC(C)=O)[C@@H]4C(=O)C[C@@]3(C)[C@]1(C)CC2	45.4%	41.8%	82.6%	58.2%	32.4%	18.1%	47.6%	42.5%	68.5%	73%	–	44.6%	41.6%	64.5%	73.8%	51.6%	72.3%	–	29.5%	39.5%
CCCCCCCN(CCCCCCC)C(=N)c1ccnc2ccccc12	0.856% (active)	39.3%	-2.85% (active)	-57.2% (active)	-83.9% (active)	-4.56% (active)	-46.7% (active)	-57.4% (active)	-93.6% (active)	1.08% (active)	-14.9% (active)	-76.2% (active)	-71.3% (active)	-76% (active)	33%	-78.3% (active)	-82% (active)	-69.4% (active)	-64% (active)	–
Nc1c2c(nc3ccc(Br)cc13)CC(c1ccccc1)CC2=O (stereo not given)	37.7%	71.2%	49.1%	48.9%	17.1%	77.9%	35.6%	48.5%	49.6%	24.2%	13.4%	51.9%	59.6%	21.8%	73.3%	9.76% (active)	20%	86.3%	17.8%	–
C=C(C)[C@@H]1CC[C@]2(C(=O)O)CC[C@]3(C)[C@H](CC[C@@H]4[C@@]5(C)C/C(=C/c6ccc(OC)cc6)C(=O)C(C)(C)[C@@H]5CC[C@]43C)[C@@H]12	8.25% (active)	25%	30.4%	23.8%	1.81% (active)	18.9%	12.7%	16.8%	25.1%	34.4%	15.6%	42.2%	32.4%	43.9%	38.8%	11.9%	22.1%	31.1%	25.3%	–
N#C/C(=C\c1ccc(-c2ccc(Br)cc2)o1)c1nc(-c2cccs2)cs1	91.3%	102%	97.8%	107%	103%	91%	94.4%	109%	100%	100%	97%	101%	89.3%	107%	102%	100%	93.8%	102%	95.8%	–

Source: PubChem BioAssay (NCI)
